# The list is not random: actives were taken first. Their share in the collection is about 9.3%.
# FLuc modulator: qHTS profiling assay for firefly luciferase inhibitor/activator using purifed enzyme and Km concentrations of substrates (counterscreen for miR-21 project). 6.9% of 360,000 active. Luciferin 4-monooxygenase (Photinus pyralis), P08659. purified FLuc, Km substrates, luminescence inhibition. AID 588342, 2011. Potency, µM (top dose mostly 57.5 µM), for inactives: at the highest dose activity change, negative = inhibition, hits mostly inhibitors;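 also: plate controls were vehicle for no effect and reference inhibitor for full effect; nearly all actives have a fitted effect of over 55% in size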
# Target sequence (P08659 whole entry, looked up): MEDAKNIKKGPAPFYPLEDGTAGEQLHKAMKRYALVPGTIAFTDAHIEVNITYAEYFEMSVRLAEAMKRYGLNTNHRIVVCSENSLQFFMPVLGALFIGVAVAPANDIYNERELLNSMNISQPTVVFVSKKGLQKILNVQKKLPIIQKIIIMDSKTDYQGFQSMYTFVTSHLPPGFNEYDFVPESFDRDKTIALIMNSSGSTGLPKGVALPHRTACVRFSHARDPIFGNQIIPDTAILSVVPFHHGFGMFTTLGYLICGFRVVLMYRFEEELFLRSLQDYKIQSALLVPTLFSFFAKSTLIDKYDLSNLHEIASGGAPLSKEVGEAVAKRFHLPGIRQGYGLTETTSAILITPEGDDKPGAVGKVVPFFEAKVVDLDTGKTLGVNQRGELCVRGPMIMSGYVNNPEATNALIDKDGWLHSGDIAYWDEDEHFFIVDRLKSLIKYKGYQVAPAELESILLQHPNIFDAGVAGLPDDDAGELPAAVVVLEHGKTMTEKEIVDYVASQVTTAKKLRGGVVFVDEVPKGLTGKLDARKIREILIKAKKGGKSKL
#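 Biochemical qHTS of compounds, final roughly 60 µM downward over six points, against 10 nM purified firefly luciferase using Km concentrations of substrates (10 uM D-luciferin, 10 uM ATP) in Tris acetate pH 7.5 buffer; luminescence output.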
# ELG1 genotox: qHTS screen for small molecules that induce genotoxicity in human embryonic kidney (HEK293T) cells expressing luciferase-tagged ELG1. 1.3% of 330,000 active. HEK293T ELG1-luciferase reporter, luminescence, 16 h. Potency, µM (highest dose often 46 µM), inactives show top-dose activity change, positive = activation, actives largely listed as activators; also: % of control where 0% means no effect; nearly all actives have a fitted effect of over 60% in size
#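 Screening used a luciferase reporter fused to human ELG1 in HEK293T cells. Luminescence was read on a CCD plate imager after 16 hr exposure and 30 min ONE-Glo incubation.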
# NPC1 promoter act: qHTS Assay for NPC1 Promoter Activators; 2.4% of 320,000 active; Potency, µM (highest dose often 9.22 µM), for inactives: at the highest dose activation, most hits filed as activators; AID 485313, 2010; Huh7 NPC1 promoter luciferase reporter, 24 h; also: % of control where 0% means no effect; nearly all actives have a fitted effect of over 60% in size
#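 Compounds in DMSO were transferred onto Huh7 NPC1-luciferase reporter cells pre-incubated 2 h; after 24 h at 37 °C, Amplite reagent was dispensed and luminescence recorded 10 min later.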
# ELG1 repair inh: qHTS screen for small molecules that inhibit ELG1-dependent DNA repair in human embryonic kidney (HEK293T) cells expressing luciferase-tagged ELG1; HEK293T ELG1-luciferase reporter, luminescence, 16 h; DNA damage induced by 5-fluorouridine; Potency, µM (top dose mostly 46.1 µM), without a hit: top-dose activity change, negative = inhibition, actives largely listed as inhibitors; 2.3% of 330,000 active; AID 504467, 2011; also: % is scaled to controls: 0 for no effect and ±100 for the full control effect; nearly all actives have a fitted effect of over 55% in size
#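 DMSO vehicle served as the neutral condition. Each well held 2,000 cells given 5-fluorouridine plus compound; after 16 hr at 37 °C/5% CO2, ONE-Glo was added and luciferase measured 30 min later.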
# Rab9 promoter act: qHTS Assay for Rab9 Promoter Activators | Huh7 Rab9 promoter-luciferase reporter, luminescence, 24 h | Potency, µM (series often up to 9.22 µM), for the others: at the highest dose activation, negative = inhibition, actives largely listed as activators | 2.8% of 320,000 active | AID 485297, 2010; also: % of control where 0% means no effect; nearly all actives have a fitted effect of over 60% in size
#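 Huh7 reporter line, Rab9 promoter upstream of luciferase. Compound exposure 24 h at 37 °C in reduced-serum medium with 10% FBS. Read-out: luminescence.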
# SMN2 splice enh: qHTS Assay for Enhancers of SMN2 Splice Variant Expression; HEK293 SMN2-luciferase splicing reporter, luminescence, 30-36 h; Potency, µM (top dose mostly 46.1 µM), for inactives: top-dose activity change, positive = activation, most hits filed as activators; 2.8% of 210,000 active; AID 1458, 2008; also: % of control where 0% means no effect; nearly all actives have a fitted effect of over 55% in size
#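 HEK293 cells carry an SMN2 minigene-luciferase reporter in which exon 7 inclusion puts luciferase in frame. Cells were seeded at 2000 cells/well, attached for 10-12 hours, then exposed to compounds for 30-36 hours at 37C before ONE-Glo luminescence.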
# * hit, by the source's call; ? = inconclusive; / = no result shown; [ ] = remark or other dose. Calls follow the shape of the dose curve; as a rule, active = well fitted curve in the direction sought with a large enough effect; inconclusive = small, poorly fitted or top-dose-only effect, or another doubt; inactive = no such curve, though single readings can be large; an effect the other way counts as inactive or inconclusive. Potency is read from the fitted curve at half-maximal effect.
SMILES,FLuc modulator,ELG1 genotox,NPC1 promoter act,ELG1 repair inh,Rab9 promoter act,SMN2 splice enh
Cc1cccc2cc(CN(CC3CCCO3)C(=S)NCc3ccco3)c(=O)[nH]c12 (configuration not stated),1%,-1%,-1%,18µM*,-1%,-38%
Cc1ccc(N=Nc2c(O)[nH]c3ccc(F)cc23)cc1,?,?,3.2µM*,?,2.8µM*,/
O=C(Nc1nnc(-c2ccc3c(c2)CCCC3)o1)c1ccccc1Cl,24µM*,-1%,2%,?,7%,16%
Cc1ccnc(SCc2cc(=O)c(OC(=O)c3ccc(S(=O)(=O)N4CCCC4)cc3)co2)n1,-4%,1%,-2%,2%,-7%,3%
C=C(C)Cn1c(COc2ccccc2)nnc1SCC(=O)O,-2%,-1%,-3%,-1%,-10%,10%
Clc1ccc(C[n+]2csc3ccccc32)cc1,6.7µM*,0%,0%,?,-7%,-3%
O=C(NCc1nc2ccccc2[nH]1)C1=C[C@@H](c2ccc(Br)cc2)C[C@@H](OCc2ccc(CO)cc2)O1,-1%,-17%,-4%,0%,1%,/
O=C(COc1ccccc1)Nc1ccc(-c2nnc(-c3ccco3)o2)cc1,1%,10%,?,24%,1.1µM*,13µM*
O=C(OCc1nc2ccccc2s1)c1ccc([N+](=O)[O-])o1,-10%,-5%,-6%,?,-2%,/
C/C(=N\NC(=O)c1ccccc1)c1cccc(Br)c1,13µM*,?,?,?,2.5µM*,?
CC(=O)Nc1ccc(S(=O)(=O)NNC(=O)CCC(=O)NCc2ccccc2)cc1,/,3%,/,?,/,/
c1nnc(NC2=NCCCCC2)s1,-15%,19%,10%,0%,3%,14%
CCOC(=O)Nc1cc(NC(=O)OCC)c(C)nc1C,0%,1%,-2%,5%,-3%,/
CC(=O)c1cccc(NC(=O)c2csc3c2CCCCC3)c1,13µM*,1%,16%,-16%,21%,20%
O=C(NCc1ccco1)c1scc2c1OCCO2,1%,-3%,-4%,?,0%,11%
COCCNc1nnc(SCC(=O)c2ccc3c(c2)OCO3)s1,-9%,1%,15%,0%,0%,3%
Cc1ccc(P(=O)(CO)c2ccc(C)cc2)cc1,1%,0%,2%,18%,0%,-8%
Cc1cc(C)c2nc3sc(C(=O)N4CCOCC4)c(N)c3cc2c1,0.21µM*,1.5µM*,2.2µM*,?,?,/
COC(=O)c1ccc(OC)c(CN2CCCN(Cc3cc(C)ccc3C)S2(=O)=O)c1,1%,-4%,1%,15µM*,-2%,/
O=C(COc1ccc(Cl)cc1)NCc1ccc(F)cc1,0%,0%,1%,0%,1%,/
COc1cccc(/C=N/Nc2ccc(C(=O)O)cc2)c1O,0.19µM*,-19%,-39%,?,-35%,-82%
Cc1cc(/C=N/NC(N)=S)c(C)n1-c1cccc(Cl)c1,-5%,-2%,-3%,-15%,-7%,-18%
CCCCN(CC)CCCNC(=O)c1cc2c(=O)n(C)c3ccccc3c2n1C,0%,?,-7%,?,-11%,?
Cc1c(C(=O)NC2=NCCS2)cccc1[N+](=O)[O-],0%,0%,-1%,0%,2%,/
Cc1nc(NC(=O)/C=C/c2ccccc2)sc1C(=O)Nc1ccccc1Cl,12µM*,12%,1%,5%,-6%,13%
SMILES,FLuc modulator,ELG1 genotox,NPC1 promoter act,ELG1 repair inh,Rab9 promoter act,SMN2 splice enh
COc1ccc(C(=O)O)cc1S(=O)(=O)N(CCc1ccccc1)Cc1ccccc1,0%,-3%,0%,?,-6%,/
Brc1ccc(C=Nc2ccc3c(c2)OCCOCCOCCO3)s1,11µM*,0%,0%,?,2%,-1%
O=C(Nc1ccc2ccccc2c1)c1cnccn1,?,?,3.5µM*,?,1µM*,11µM*
CCN(C[C@H]1N[C@@](Cc2ccccc2)(C(=O)OC)[C@H]2C(=O)N(C)C(=O)[C@@H]12)C(=O)c1ccc(C)cc1,/,0%,/,2%,/,/
COc1ccc(OC)c2sc(N3CCCCC3)nc12,19µM*,18µM*,29%,?,21%,?
COc1ccccc1C(=O)Nc1cccc(NC(C)=O)c1,?,-1%,0%,7%,-5%,-11%
COc1ccc2nc(NC(=O)CCNC(=O)c3ccccc3Cl)sc2c1,19µM*,10%,16%,25%,30%,16µM*
COc1cc([N+](=O)[O-])ccc1N=Nc1c(N)[nH]n(-c2ccccc2)c1=O,?,1%,11%,4%,?,27%
OCCNc1nc2nonc2nc1NCCO,-1%,7%,-4%,1%,-5%,11%
COc1cc(OC)cc(C(=O)NCC(=O)NCCN2C(=O)S/C(=C\c3ccccc3Cl)C2=O)c1,?,1%,0%,-14%,-6%,/
CCCCN1C=CC(=C2C(=O)c3ccccc3C2=O)C=C1,0.13µM*,?,?,?,0.032µM*,-67%
Cc1ccc(NC(=O)Nc2cccs2)c(C)c1,?,/,/,/,/,-6%
COc1ccc(-n2cc(-c3ccc(OC(F)F)cc3)[n+]3c2CCCCC3)cc1,1%,-13%,-17%,5.2µM*,-24%,-20%
Nc1cc(=O)[nH]c2nnc(SCC(=O)Nc3cccc4ccccc34)n12,7%,-2%,3%,0%,1%,/
NC(=O)c1c(NC(=O)c2ccccc2Cl)sc2c1CCC2,15µM*,?,?,?,?,/
Cc1c(CC(=O)NCCCC(=O)O)c(=O)oc2cc3c(cc12)CCC(C)(C)O3,?,-8%,-34%,?,-33%,/
CC(C)C(=O)Nc1cccc(-c2cn3ccccc3n2)c1,11µM*,8%,12%,?,17%,-5%[1.84 µM]
Cn1c(=O)c2c(nc(CN3CCc4ccccc4C3)n2Cc2ccc(Cl)cc2)n(C)c1=O,2%,0%,-2%,26%,3%,-13%
COc1ccc(C2NC3=C(CCCC3)C(C#N)(C#N)C2(C#N)C#N)cc1 (configuration not stated),2%,-5%,-5%,0%,-5%,0%
COC(=O)c1ccc(CSc2nc(-c3ccccc3)cs2)o1,8.5µM*,12%,12%,?,12%,2%
COc1cccc(CNC(=O)c2cccc(NC(=O)C3=C(C)OCCS3)c2)c1,?,-6%,-2%,?,6%,/
COc1ccc2[nH]c(=O)c(CN(C)C(=O)COc3ccccc3)cc2c1,1%,-4%,-1%,-14%,0%,-5%
